The experiment is described as follows: NCI Yeast Anticancer Drug Screen. Data for the mlh1 strain (AID 171).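 Note: 0% = growth of vehicle-treated control cultures of the same strain.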 The note with it: S. cerevisiae mlh1 strain growth inhibition, hits give high values. How it is done: Growth inhibition of yeast strains with defined genetic alterations is measured as a screen for potential anti-cancer activity. Selected strains with alterations in DNA damage repair or cell cycle control were exposed to compounds and growth inhibition was measured relative to vehicle treated controls. The strain used in this assay is mlh1

This is part of a sample that, as a whole, favours compounds with a hit. Of some 79,000 tested, about 15% had one in any assay. A number with no mark means an inactive call. Calls of active or inactive are those of the source. Cut-off read from the data, not from the text of the source: active = growth inhibition above about 70%; inactive = the rest.

On to `Cc1ccccc1N=C(NO)c1ccccc1`, for which the growth inhibition is 1% (at 1.2 µM); 2% (at 3.7 µM); 2% (at 11.0 µM); 31% (at 33.0 µM); 95% (active) (at 100.0 µM).

Consider `CCCCCCCCCCCCCCCCCC(=O)NCCCN(C)C`, for which the growth inhibition was -21% (at 1.2 µM); -35% (at 3.7 µM); -44% (at 11.0 µM); 97% (active) (at 33.0 µM); 97% (active) (at 100.0 µM).

Turning to `COC(=O)CC1CCc2c(ccc3ccccc23)C1(C)C(=O)OC` (stereo not given), the growth inhibition reads like this: (at 1.2 µM) -5%; (at 3.7 µM) -2%; (at 11.0 µM) 0%; (at 33.0 µM) 14%; (at 100.0 µM) 57%.

As to `Cc1cc(C)nc(NS(=O)(=O)c2ccc(Nc3c4ccccc4nc4c(C(=O)NCCO)cccc34)cc2)n1`, the growth inhibition reads like this: (at 1.2 µM) -3%; (at 3.7 µM) -2%; (at 11.0 µM) 0%; (at 33.0 µM) -1%; (at 100.0 µM) 30%.

As for `CC(C)(CCCCC(C)(C)[N+](C)(C)C)[N+](C)(C)C`, the growth inhibition (at 1.2 µM) was 1%; the growth inhibition (at 3.7 µM) is 1%; the growth inhibition (at 11.0 µM) was 0%; the growth inhibition (at 33.0 µM) is 0%; the growth inhibition (at 100.0 µM) is -1%.

With `COc1cc(/C=N/Nc2nnc3c4ccccc4c4ncccc4c3n2)cc(OC)c1OC`, the growth inhibition is -1% (at 1.2 µM); 0% (at 3.7 µM); -2% (at 11.0 µM); 3% (at 33.0 µM); 6% (at 100.0 µM).

`Cc1ccc2c3ccc4c(c3n(C)c2c1)C(=O)C=CC4=O`: the growth inhibition runs as follows: (at 1.2 µM) -10%; (at 3.7 µM) -3%; (at 11.0 µM) 16%; (at 33.0 µM) 46%; (at 100.0 µM) 81% (active).

On to `CCCCCOC(=S)SC(=O)OCC`, for which the growth inhibition is -1% (at 1.2 µM); 2% (at 3.7 µM); 14% (at 11.0 µM); 63% (at 33.0 µM); 95% (active) (at 100.0 µM).
